From PubChem BioAssay AID1159580 (chemical genetic matrix, 2015)
The campaign covered roughly 5,500 compounds. About 2,000 (36%) were called active. Not shown: some 18% with an inconclusive outcome. No stated cut-off is given here; in the data, active means normalized growth mostly below about 0.91 (no sharp cut-off); inconclusive means no clear call, values can overlap the other calls; inactive means mostly above about 0.92. The list shows a part of the results.

Assay: chemical genetic growth profiling, strain panel (AID 1159580);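 further: tested at 20 µM; growth read once vehicle control cultures reached saturation at 30 °C; 1 = growth at the plate median or of vehicle wells; lower values mean less growth of the strain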
Conditions: S. cerevisiae deletion strains, growth OD

Measured: normalized growth

CC(=O)NS(=O)(=O)c1ccc(NC(=O)c2ccccc2C(=O)O)cc1
inactive: locus YAL021C, strain ccr4, hits give low values 1.01 | locus YAL026C, strain drs2, hits give low values 1.02 | locus YAL030W, strain snc1, hits give low values 1.02 | locus YBL061C, strain skt5, hits give low values 1.01 | locus YBR009C, strain hhf1, hits give low values 1.03 | locus YBR023C, strain chs3, hits give low values 1.02 | locus YBR171W, strain sec66, hits give low values 1.04 | locus YBR231C, strain swc5, hits give low values 1.01 | locus YBR279W, strain paf1, hits give low values 1.02 | locus YCL011C, strain gbp2, hits give low values 1.01 | locus YCL016C, strain dcc1, hits give low values 1.02 | locus YCL061C, strain MRC1, hits give low values 1.02 | locus YCL069W, strain vba3, hits give low values 1.02 | locus YCR088W, strain abp1, hits give low values 1.01 | locus YDL005C, strain med2, hits give low values 1.02 | locus YDL040C, strain nat1, hits give low values 1.02 | locus YDR001C, strain nth1, hits give low values 1.01 | locus YDR069C, strain doa4, hits give low values 1.02 | locus YDR137W, strain rgp1, hits give low values 1.04 | locus YDR159W, strain sac3, hits give low values 1.04 | locus YDR195W, strain ref2 1.01 | locus YDR297W, strain sur2, hits give low values 1.01 | locus YDR334W, strain swr1, hits give low values 1.01 | locus YDR335W, strain msn5, hits give low values 1.01 | locus YDR392W, strain spt3, hits give low values 1.01 | locus YEL003W, strain gim4, hits give low values 1.01 | locus YEL037C, strain rad23, hits give low values 1.01 | locus YEL061C, strain CIN8 (second series), hits give low values 1.02 | locus YER015W, strain faa2, hits give low values 1.02 | locus YER016W, strain bim1, hits give low values 1.02 | locus YER111C, strain swi4, hits give low values 1.02 | locus YER155C, strain BEM2 (second series), hits give low values 1.05 | locus YFR010W, strain ubp6, hits give low values 1.02 | locus YGL167C, strain pmr1, hits give low values 1.02 | locus YGL173C, strain kem1, hits give low values 1.02 | locus YGL227W, strain vid30, hits give low values 1.02 | locus YGL240W, strain doc1, hits give low values 1.01 | locus YGL253W, strain hxk2, hits give low values 1.02 | locus YHR013C, strain ard1, hits give low values 1.02 | locus YHR027C, strain rpn1, hits give low values 1.02 | locus YHR030C, strain SLT2, hits give low values 0.958 | locus YHR079C, strain IRE1, hits give low values 0.969 | locus YHR142W, strain chs7, hits give low values 1.04 | locus YJL092W, strain hpr5, hits give low values 1.01 | locus YJL095W, strain BCK1 (second series), hits give low values 1.02 | locus YJL095W, strain BCK1, hits give low values 0.972 | locus YJL115W, strain asf1, hits give low values 1.02 | locus YJL129C, strain trk1, hits give low values 1.03 | locus YJL154C, strain vps35, hits give low values 1.02 | locus YJL164C, strain tpk1, hits give low values 1.01 | locus YJL166W, strain qcr8, hits give low values 1.02 | locus YJL187C, strain SWE1, hits give low values 1.01 | locus YJR066W, strain TOR1, hits give low values 0.949 | locus YKL160W, strain elf1, hits give low values 1.02 | locus YKR026C, strain gcn3, hits give low values 1 | locus YKR091W, strain srl3, hits give low values 1.01 | locus YLL001W, strain dnm1, hits give low values 1.01 | locus YLL026W, hits give low values 1.02 | locus YLL041C, strain sdh2, hits give low values 1.02 | locus YLR027C, strain aat2, hits give low values 1.02 | locus YLR113W, strain HOG1, hits give low values 0.976 | locus YLR221C, strain rsa3, hits give low values 1.02 | locus YLR258W, strain gsy2, hits give low values 1.01 | locus YLR262C, strain YPT6 (second series), hits give low values 1.03 | locus YLR320W, strain mms22, hits give low values 1.03 | locus YLR342W, strain FKS1, hits give low values 1.01 | locus YLR357W, strain rsc2, hits give low values 1.05 | locus YLR370C, strain arc18, hits give low values 1.02 | locus YLR384C, strain iki3, hits give low values 1.03 | locus YML120C, strain ndi1, hits give low values 1.01 | locus YMR058W, strain fet3, hits give low values 1.04 | locus YMR125W, strain sto1, hits give low values 1.03 | locus YMR129W, hits give low values 1.03 | locus YMR205C, strain PFK2, hits give low values 1.02 | locus YMR231W, strain pep5, hits give low values 1.02 | locus YNL071W, strain lat1, hits give low values 1.02 | locus YNL183C, strain NPR1, hits give low values 0.91 | locus YNL209W, strain ssb2, hits give low values 1.02 | locus YNL248C, strain rpa49, hits give low values 1.02 | locus YNL322C, strain KRE1 (second series), hits give low values 1.01 | locus YNR049C, strain mso1, hits give low values 1.01 | locus YOR001W, strain rrp6, hits give low values 1.02 | locus YOR070C, strain gyp1, hits give low values 1.01 | locus YOR080W, strain dia2, hits give low values 1.01 | locus YOR083W, strain WHI5, hits give low values 1.01 | locus YOR106W, strain vam3, hits give low values 1.03 | locus YOR231W, strain MKK1, hits give low values 0.953 | locus YOR265W, strain rbl2, hits give low values 1.03 | locus YOR270C, strain vph1, hits give low values 1.05 | locus YOR290C, strain snf2, hits give low values 1.04 | locus YPL051W, strain arl3, hits give low values 1.03 | locus YPL078C, strain atp4, hits give low values 1.02 | locus YPL106C, strain sse1, hits give low values 0.991 | locus YPL240C, strain hsp82, hits give low values 1.01 | locus YPL256C, strain CLN2, hits give low values 0.975
